# Laboratory results as given in PubChem BioAssay (NCI).
# This is part of a sample that, as a whole, favours compounds with a hit. Of some 83,000 tested, about 20% had one in any assay.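 Plates (96-well) were seeded with cells, treated with compound at one concentration, and incubated for 48 hours before percent growth was determined.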 Calls of active or inactive are those of the source.
# Test system: HOP-62 NSCLC
# Experiment: NCI-60 one-dose screen, 48 h (100 = growth as untreated, 0 = no growth, -100 = all killed)
# Settings: 10 µM unless noted
# Protocol: Growth inhibition of the HOP-62 human Non-Small Cell Lung tumor cell line is measured as a screen for anti-cancer activity. Cells are grown in 96 well plates and exposed to the test compound for 48 hours. Compounds are tested at a single concentration, which is 10^-5 M for most compounds. The reported endpoint is percent growth (GI% or GIPRCNT), where numbers from 0 - 100% represent growth inhibition, and numbers from -100% - 0 represent cell death. For example, a value of 40 represents 60% growth inhibition. A value of 0 means no net growth occurred over the course of the experiment. A value of -40 indicates 40% of cells at the beginning of the experiment died by the end of the experiment. A value of -100 means all cells are dead at the end of the experiment.
# NCI-60 Human Tumor Cell Lines Screen was performed using the standard one-dose NCI protocol, which is described in more detail at https://dtp.cancer.gov/discovery_development/nci-60/default.htm.
# Compounds with GIPRCNT values below 10 were considered active. Activity score was based on GIPRCNT using the following formula: […]
# Score is 0 for GIPRCNT values of 100 or above, 50 for GIPRCNT values of 0, and 100 for GIPRCNT values of -100.
row,SMILES,growth
1,COc1cccc(-c2nc(Nc3ccc(S(N)(=O)=O)cc3)c3ccccc3n2)c1,58.9% (inactive)
2,CCOP(=O)(OCCCl)c1nc(-c2ccc(C)cc2)oc1NCc1ccccc1 (stereo not given),93.9% (inactive)
3,N#Cc1c(-c2ccc(Br)cc2)nc2n[nH]c(-c3ccc(Br)cc3)c2c1-c1ccc(C(F)(F)F)cc1,40.3% (inactive)
4,NS(=O)(=O)c1ccc(NNC(=O)CCC(=O)c2ccccc2)cc1,100% (inactive)
5,CC1(C)CC[C@]2(C(=O)Nc3ccc(F)cc3)CC[C@]3(C)C(=CCC4[C@@]5(C)C[C@@H](O)[C@H](O)[C@@](C)(CO)C5CC[C@]43C)C2C1 (stereo not given in full),58.6% (inactive)
6,Cc1occc1C(=O)NN1C(=O)/C(=C/C=C/c2ccc([N+](=O)[O-])o2)SC1=S,-9.58% (active)
7,COc1c(F)ccc(C(=O)Nc2ccc3nc(NC(=O)C4CCCN(S(=O)(=O)c5ccc(Br)s5)C4)sc3c2)c1F (stereo not given),104% (inactive)
8,C(=C\c1cc(/C=C/c2ccccc2)c2ccccc2n1)/c1ccccc1,109% (inactive)
9,C#CCOc1cc(N(CC)CC)ccc1C(C(=O)NC(C)(C)C)N(C(=O)C1CCc2cc(F)ccc2O1)c1ccccc1F (stereo not given),49.5% (inactive)
10,O=C(C1=CNC(=S)NC1c1ccc(O)cc1)c1cc2ccccc2oc1=O (stereo not given),91.4% (inactive)
11,COc1ccc(-c2nnc3ccc(N/N=C/c4ccc(C)cc4)nn23)cc1,70.4% (inactive)
12,O=S(=O)(Nc1cccc(-n2cnc3cc(-c4ccc(O)cc4)ccc32)c1)C1CC1,44.1% (inactive)
13,COc1ccc(/C=C2\C(=O)Nc3ccc(Cl)cc32)cc1OCc1ccccn1,14.6% (inactive)
14,COc1cc2oc(-c3cccc(C(=O)Nc4ccc(Cl)cc4)c3)cc(=O)c2c(OCCNC(=O)[C@H](CCC(=O)OC(C)(C)C)NC(=O)OC(C)(C)C)c1OC,95.3% (inactive)
15,O=C(NN1C(=O)/C(=C/C=C/c2ccc([N+](=O)[O-])o2)SC1=S)c1ccc(Cl)cc1,-98.8% (active)
16,CN1CCN(/C(=N\c2sc(-c3ccccc3)nc2-c2ccccc2)c2ccccc2)CC1,97.1% (inactive)
17,COc1ccc2c(c1)c(-c1cc3nc(-c4cn(C)c5ncccc45)cc(N)n3n1)cn2C,-25.8% (active)
18,OCC1(CCCc2ccccc2)CCCN(c2nccc3ccccc23)C1 (stereo not given),72.6% (inactive)
19,COc1ccc(NC(=O)Nc2ccc(OCc3ccc(F)cc3)cc2)cc1,44.5% (inactive)
20,COc1cc2c(c(OC)c1OC)C(=O)CC(c1cccc(NC(=O)c3cc(NC(=O)[C@H](C)N)ccc3Cl)c1)O2 (stereo not given in full),79.1% (inactive)

row,SMILES,growth
1,CCS(=O)(=O)N1CCCC(C(=O)Nc2nc3ccc(NC(=O)c4ccc(F)c(OC)c4F)cc3s2)C1 (stereo not given),80.6% (inactive)
2,COc1ccc2[nH]c(O)c(N=NC(=O)Cn3c(-c4ccccc4)nc4cc(C)ccc43)c2c1,47.9% (inactive)
3,C=CC[N+](C)(C)CCn1c2ccccc2c2nc3cc(C)c(C)cc3nc21,96.3% (inactive)
4,CC(=O)Nc1cccc(Nc2nc(NCc3ccccc3)c3ccccc3n2)c1,-90.8% (active)
5,CC12CC[C@@H]3[C@]4(C)COC(c5cn[nH]c5-c5cccc(Br)c5)O[C@@H]4CC[C@@]3(C)[C@@H]1CC(C1=CCOC1=O)O2 (stereo not given in full),70.3% (inactive)
6,C#C[C@]1(O)CC[C@H]2[C@@H]3CC=C4c5sc(-c6ccc(O)c(O)c6)nc5CC[C@]4(C)[C@H]3CC[C@@]21C,-83.1% (active)
7,COc1cc2c(c(OC)c1OC)C(=O)CC(c1cccc(NC(=O)c3cc([N+](=O)[O-])ccc3Cl)c1)O2 (stereo not given),43% (inactive)
8,O=C(N/N=C/c1ccc(-c2ccc(O)cc2)s1)c1[nH]c2ccc(Br)cc2c1-c1ccccc1,21.2% (inactive)
9,C=C1CC[C@@H]2[C@]3(C)COC(c4ccccc4)O[C@@H]3CC[C@@]2(C)[C@@H]1C/C=C1/C(=O)OCC1OC(C)=O (stereo not given in full),-27.7% (active)
10,C=C1CCC2C3(C)COC(c4cc(F)cc(F)c4)OC3CCC2(C)C1CC(O)C1=CCOC1=O (stereo not given),90.6% (inactive)
11,O=C(COc1ccc(NC(=O)Nc2ccccc2)cc1)N=Nc1c(O)[nH]c2ccc([N+](=O)[O-])cc12,24.5% (inactive)
12,Cn1cc(-c2cc(N)n3nc(-c4cn(C)c5ccc(Cl)cc45)cc3n2)c2ccccc21,115% (inactive)
13,CCCCCCn1c(O)c(N=Nc2nc(-c3cc4ccccc4oc3=O)cs2)c2ccccc21,39.9% (inactive)
14,O=C(CCN1C(=O)/C(=C/c2ccc(F)cc2)SC1=S)N1CCOCC1,109% (inactive)
15,Brc1ccc(-c2n(Cc3ccc4ccccc4c3)c(-c3ccccc3)c(-c3ccccc3)[n+]2Cc2ccc3ccccc3c2)cc1,-83.4% (active)
16,CCOC(=O)/C=C/c1cccc2c1C(=O)NC(C)(c1cc3cc(Cl)ccc3oc1=O)N2 (stereo not given),55.7% (inactive)
17,COc1ccc(NC(=O)Cn2c3c(sc2=O)[C@H]2[C@@H](O)[C@@H](O)[C@H](O)[C@@H]2CS3)cc1,99.5% (inactive)
18,CC12CC[C@@H]3[C@]4(C)COC(c5cn[nH]c5-c5ccc(Br)cc5)O[C@@H]4CC[C@@]3(C)[C@@H]1CC(C1=CCOC1=O)O2 (stereo not given in full),79.5% (inactive)
19,C[C@H](Nc1nc(NCCc2ccccc2)nc2ccccc12)c1ccccc1,-90.3% (active)
20,O=C(COc1ccc2c(c1)CCCC(=O)N2)NCc1ccccc1,92.5% (inactive)
